# Source: PubChem (NMMLSC)
# MEKK3 PB1 HTS – modulators of MEKK3-MEK5 PB1 binding, primary screen, biochemical, wildtype MEKK3, multiplex bead flow cytometry, Alexa488-MEK5; Mitogen-activated protein kinase kinase kinase 3 (Homo sapiens), Q99759; 290,000 tested, 1.4% active; bead-based flow cytometry, Alexa488-MEK5 binding to MEKK3; actives lie on both sides; 0 = blocked by unlabeled MEK5, 100 = vehicle; binding response (% of control), % at 10 µM;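 active = binding response more than 3 SD above or below the average of its plate-row segment, actives on both sides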;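 note: Alexa488 bead fluorescence after subtracting the streptavidin-only scavenger bead signal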
# MEKK2 WT-MEK5 – modulators of MEK5 binding to wildtype MEKK2, primary screen, biochemical, multiplex bead flow cytometry, Alexa488-MEK5. Mitogen-activated protein kinase kinase kinase 2 (Homo sapiens), Q9Y2U5. AID 1531, 2009. binding response (% of control), % at 10 µM. Alexa488-MEK5 binding to MEKK2 WT; actives lie on both sides. 290,000 tested, 1.1% active; in the data active = binding response below about 67% or above about 130%
# MEKK2 mut-MEK5 – MEK5 binding signal on mutant MEKK2 PB1, primary screen, biochemical, multiplex bead flow cytometry, Alexa488-MEK5 | percent response, % at 10 µM | 290,000 tested, 0.35% active | Alexa488-MEK5 binding to MEKK2 mutant; in the data active = percent response above about 24%, passing the limit was not always enough
# GRK2 inh – compounds blocking aptamer binding on GRK2 – biochemical, human GRK2, bead flow cytometry, HTS, primary screen. FAM-aptamer displacement from GRK2. inhibition of aptamer binding, % at 10 µM. 330,000 tested, 0.59% active;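 active = inhibition of aptamer binding above 40%, roughly 3 SD of noise, on plates passing a quality check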;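 note: median bead fluorescence of bound FAM aptamer so fluorescent compounds give negative values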
# Target sequence (P25098 whole entry, looked up): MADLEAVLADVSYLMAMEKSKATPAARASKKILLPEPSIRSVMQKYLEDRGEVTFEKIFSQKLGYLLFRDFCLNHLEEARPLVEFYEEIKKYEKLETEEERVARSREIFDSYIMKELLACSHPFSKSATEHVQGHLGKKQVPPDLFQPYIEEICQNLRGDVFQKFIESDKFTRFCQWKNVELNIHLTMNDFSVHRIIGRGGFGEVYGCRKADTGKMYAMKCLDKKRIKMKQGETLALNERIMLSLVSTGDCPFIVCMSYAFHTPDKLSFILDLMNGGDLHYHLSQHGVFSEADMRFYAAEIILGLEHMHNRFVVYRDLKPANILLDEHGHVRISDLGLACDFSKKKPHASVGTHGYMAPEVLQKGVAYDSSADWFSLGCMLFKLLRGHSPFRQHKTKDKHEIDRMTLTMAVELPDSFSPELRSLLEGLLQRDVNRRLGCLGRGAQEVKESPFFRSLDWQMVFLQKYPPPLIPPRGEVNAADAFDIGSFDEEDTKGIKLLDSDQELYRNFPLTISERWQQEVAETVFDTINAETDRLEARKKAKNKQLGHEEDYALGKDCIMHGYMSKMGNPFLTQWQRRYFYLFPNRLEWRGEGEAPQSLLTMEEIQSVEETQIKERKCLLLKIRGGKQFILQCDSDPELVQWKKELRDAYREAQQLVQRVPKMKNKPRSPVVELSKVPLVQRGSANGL
# GRK2 inh confirm – GRK2 aptamer-displacing inhibitors, retest, confirmation, biochemical, cherry pick 1, bead flow cytometry; 2,000 tested, 4% active; aptamer displacement, % at 10 µM; shares compounds with GRK2 inh; bead-bound GRK2, FAM-aptamer displacement;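 active = aptamer displacement above 40%, near three times the noise of non-fluorescent compounds, on plates passing quality checks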;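 note: negative values mostly reflect intrinsic compound fluorescence rather than true enhancement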
# Aptamer quench 1 – fluorescent aptamer quenching in GRK2 counter-screen dose response; shares compounds with GRK2 inh; fluorescence change (kMESF span), kMESF (test concentration not listed); Fluorescent RNA aptamer beads, flow cytometry; active compounds read high; AID 504521; 110 tested, under 10 active;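 active = compounds whose bead fluorescence drops by more than 37 kMESF across the dose range, marking them as dye quenchers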
# FAM quench CP1 – counter-screen for GRK2 aptamer inhibitors: fluorescent aptamer quenchers; shares compounds with GRK2 inh; Carboxyfluorescein RNA aptamer on beads, flow cytometry quenching; active compounds read low; fluorescence response (% of DMSO), % at 10 µM; 2,000 tested, under 10 active; AID 504580;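 active = compounds that quench the bead-bound fluorescent RNA probe, cutting fluorescence to under half of the solvent control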;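 note: counterscreen run without GRK2 so only probe quenching by compound is measured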
# GRK2 CP2 – GRK2 aptamer-displacing inhibitors, hit retest, confirmation, biochemical, cherry pick 2, bead flow cytometry | shares compounds with GRK2 inh | bead-bound GRK2, FAM-aptamer displacement | inhibition of aptamer binding, % at 10 µM | 360 tested, under 10 active | AID 504782, 2011;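 active = inhibition of aptamer binding above 40%, about triple the noise seen with nonglowing compounds, on plates passing quality control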;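 note: negative values mostly come from compounds that fluoresce themselves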
# Aptamer quench3 – fluorescence quenching of FAM-labeled RNA aptamer, dose response, artefact control for GRK2 aptamer inhibitor project, biochemical, flow cytometry, cherry pick 2 | shares compounds with GRK2 inh | Streptavidin beads | change in fluorescence (kMESF span), kMESF (no concentration beside the values) | 25 tested, under 10 active;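 active = compounds quenching the bead-bound labeled aptamer, with fluorescence dropping by more than 37 kMESF over the dose range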
# FAM quench CP2 – counter-screen for GRK2 binding hits: quenchers of fluorescent RNA aptamer; fluorescence response vs DMSO, % at 10 µM; carboxyfluorescein RNA aptamer beads, flow cytometry quenching; active compounds read low; shares compounds with GRK2 inh; AID 588494; 360 tested, under 10 active;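 active = response vs DMSO under 50%, meaning signal dropped by over half, treated as fluorescence quencher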;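 note: labelled aptamer on streptavidin beads without GRK2 as a quench counter-screen; 100% = bead fluorescence of DMSO wells and lower means quenching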
# FAM quench DR – quenchers of FAM-labeled RNA aptamer fluorescence, dose response, artefact control for GRK2 aptamer binding project, biochemical, powder set 1, flow cytometry; shares compounds with GRK2 inh; fluorescence ratio to DMSO, % at 11.1 µM; Bead-bound FAM RNA aptamer fluorescence quenching; active compounds read low; 35 tested, under 10 active;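 active = compounds that dim the fluorescent label, raw bead signal shifting by over 33 units between lowest and highest dose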
# The depositor's hits bear a star; x = no result shown. Only some compounds are listed: those with a hit (about 2.5% of all), similar ones and a draw of the others.
SMILES,MEKK3 PB1 HTS,MEKK2 WT-MEK5,MEKK2 mut-MEK5,GRK2 inh,GRK2 inh confirm,FAM quench CP1,others
CC12CCC(c3n[nH]c(=S)nc31)C2(C)C (stereo not drawn),97,98,-2,73*,x,x,GRK2 CP2=9;FAM quench CP2=98
COc1cc(/C=C2\C(=N)N3N=C(S(C)(=O)=O)SC3=NC2=O)ccc1OS(=O)(=O)c1ccccc1,94,91,-8,0,x,x,
C#CCSc1nc2sc3c(c2c(=O)n1C)CCC3,99,97,-1,55*,53*,164,Aptamer quench 1=4;GRK2 CP2=67*;Aptamer quench3=-2.9;FAM quench CP2=102;FAM quench DR=99
CC(=O)NCCn1c(SCc2ccc(C)cc2)nc2ccccc2c1=O,106,98,4,0,x,x,
Cc1ccc(/C=C2/C(=N)N3N=C(CC(=O)N4CCCC4)SC3=NC2=O)o1,102,101,0,0,0,98,
O=C(COc1ccc(Cl)cc1Cl)NCC1(N2CCOCC2)CCCCC1,x,x,x,3,x,x,
CS(=O)(=O)N(CC(=O)N1CCN(Cc2ccccc2)CC1)Cc1ccccc1,82,84,-5,2,x,x,
COc1ccc(C2=C/C(=C\c3ccc(OC(C)=O)cc3)C(=O)O2)cc1,102,104,1,2,x,x,
CN1CCc2c(sc(NC(=O)CS(=O)(=O)c3ccccc3)c2C(N)=O)C1,x,x,x,3,x,x,GRK2 CP2=-4;FAM quench CP2=100
COc1ccc(S(=O)(=O)NCC(c2ccc(F)cc2)N2CCN(C)CC2)cc1 (stereo not drawn),x,x,x,76*,46*,100,Aptamer quench 1=0.2
Cc1cccc(NC(=O)c2ccc3c(c2)C(=O)N(c2ccccc2C)C3=O)n1,x,x,x,0,x,x,
CCc1cccc(C)c1NC(=O)CC1Oc2ccc(C)cc2NC1=O (stereo not drawn),102,100,-1,49*,x,x,GRK2 CP2=0;FAM quench CP2=101
Cc1ccc(C(=O)Nc2cccc(-c3ccc(N4CCOCC4)nn3)c2)cc1C,x,x,x,0,0,96,
Cc1nc(Oc2cccc(Cl)c2)c2oc3ccccc3c2n1,99,99,-5,41*,0,99,
CCN(CC)c1ccc(NC(=O)CCS(=O)(=O)c2ccc(Br)cc2)c(C)c1,99,109,2,83*,73*,91,Aptamer quench 1=55*;Aptamer quench3=4.6;FAM quench DR=98
N#C/C(C(=O)NCc1ccco1)=C1/SC=C(c2ccccc2)N1c1ccccc1,99,97,-1,10,x,x,
COc1ccccc1CNS(=O)(=O)c1ccc2[nH]cc(C(=O)O)c(=O)c2c1,100,99,11,59*,56*,91,Aptamer quench 1=-47
C[n+]1c(/C=C/c2ccc(O)cc2)ccc2ccccc21,99,107,7,0,x,x,
COc1cc(-c2nc(-c3ccc(NC(=O)c4ccc(Br)o4)cc3)no2)cc(OC)c1OC,101,95,-4,82*,-2,99,
Cn1c(=O)c2c(c3ccccc31)OC(C)(C)CC2,92,91,-3,0,x,x,
S=c1[nH]nc(COc2ccccc2)n1Cc1ccccc1,120,103,2,3,x,x,
COc1cc(/C=C2\CCc3c2nc2ccccc2c3C(=O)O)cc(OC)c1OC,100,94,-6,62*,45*,100,Aptamer quench 1=0.3
Cc1noc(/C=C/N(C)C)c1S(=O)(=O)N1CCCC(C(=O)NCc2ccccc2Cl)C1 (stereo not drawn),x,x,x,3,1,98,
CN(C)CCCN(C(=O)c1ccco1)c1nc2c(F)cc(F)cc2s1,96,96,-10,3,x,x,
O=C(O)c1ccccc1-c1c2cc(I)c(=O)c(I)c-2oc2c(I)c(O)c(I)cc12,x,x,x,61*,80*,96,Aptamer quench 1=8.8
SMILES,MEKK3 PB1 HTS,MEKK2 WT-MEK5,MEKK2 mut-MEK5,GRK2 inh,GRK2 inh confirm,FAM quench CP1,others
CC1C=CCC2C(=O)N(c3cccc(C(=O)NCCc4ccccc4)c3)C(=O)C12 (stereo not drawn),92,91,-4,2,x,x,
CNC(=O)c1c(NC(=O)CCS(=O)(=O)c2ccc(C)cc2)sc2c1CCN(C(=O)OC)C2,x,x,x,0,x,x,GRK2 CP2=12;FAM quench CP2=98
C[n+]1c2n(c3ccccc31)N=C(c1cc(C(C)(C)C)c(O)c(C(C)(C)C)c1)CS2,123,124,3,64*,-1,101,
CCC1CCCCN1Cc1ccc(CNC(=O)CCc2nnc3ccc(N4CCCCC4)nn23)o1 (stereo not drawn),99,98,-6,1,x,x,
CCOc1ccc2nc(NC(=O)C3CCCN(S(=O)(=O)c4cccc5nonc45)C3)sc2c1 (stereo not drawn),91,87,-7,3,x,x,
CCC1(C)Cc2c(sc3nc(SCC(=O)O)[nH]c(=O)c23)CO1 (stereo not drawn),73,83,-14,0,x,x,
CCOc1ccc(/C(O)=C2/C(=O)C(=O)N(CC3CCCO3)C2c2ccco2)cc1 (stereo not drawn),113,104,5,1,x,x,
COc1ccc(N2CCN(C(=O)CN(Cc3ccc(Cl)cc3)S(C)(=O)=O)CC2)cc1,97,97,-6,0,x,x,
O=C(CN1CCN(c2ccc(F)cc2)CC1)Nc1ccc(-n2cnnn2)cc1,100,102,3,0,x,x,
Cc1ccc(-c2cc(C(=O)N3CCN(c4ncccn4)CC3)c3ccccc3n2)cc1,106,111,6,1,x,x,
C[C@H](NC(=O)[C@@H]1CSC2c3ccccc3C(=O)N21)C(=O)NCCc1ccccc1 (stereo partly drawn),99,106,-2,2,x,x,
Cc1ccc(-c2cc(C(=O)N/N=C/c3ccc(F)cc3)n[nH]2)o1,96,97,2,1,x,x,
COc1ccc(CCC(C)N(C)Cc2ccccc2)cc1 (stereo not drawn),98,105,4,37,0,93,
O=C(CCS(=O)(=O)c1ccccc1)Nc1ccccn1,99,92,-2,76*,2,101,
Cc1nnc(NC(=O)CCS(=O)(=O)c2ccccc2)s1,101,98,-2,9,2,100,
